Screening data deposited in PubChem by several laboratories.
PostGolgi ctrl: growth of the yeast control strain, post-Golgi counter-screen. efflux-deficient yeast background strain, growth absorbance A615, 16 h. inhibition, % at 10 µM. 5% of 98,000 active. AID 738
D1 allo mod: allosteric modulators of human D1 dopamine receptor. HEK293 D1, CRE-luciferase, dopamine EC30 potentiation; actives deviate in either direction. B-score at 10 µM. 5.9% of 58,000 active;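 active = luminescence count or its row- and column-corrected plate score outside the 99.7% band of the plate's sample wells, on either side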
Cav32 inh: inhibitors of human Cav3.2 T-type calcium channel. O95180. Cav3.2-expressing cells, Fluo-4 calcium fluorescence FDSS; active compounds read low. B-score at 10 µM. 4% of 100,000 active. AID 449739;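 active = single-dose well whose peak fluorescence ratio is a statistical outlier from its plate by either plate-standardised score or position-corrected B-score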
PostGolgi yeast: growth inhibition of a yeast mutant, post-Golgi transport screen; 0.9% of 98,000 active; post-Golgi transport phenotypic cell assay; AID 739; inhibition, % at 10 µM;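 note: yeast cells grown in 1536-well plates; yeast grown about 18 h at 30C before absorbance read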
DAT uptake mod: changed human dopamine transporter uptake under cocaine IC80; Q01959; LLC-PK1 hDAT cells, [14C]-dopamine uptake with cocaine IC80; actives deviate in either direction; B-score at 10 µM; 1.3% of 110,000 active; AID 449768;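 active = Z score or B-score, a plate-position-corrected score, falls beyond the plate's 99.7% confidence bounds, in either direction; inactive = both scores lie inside the 99.7% bounds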;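 note: scored against the spread of the other compound wells on the same plate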
Target sequence (Q01959 whole entry, looked up): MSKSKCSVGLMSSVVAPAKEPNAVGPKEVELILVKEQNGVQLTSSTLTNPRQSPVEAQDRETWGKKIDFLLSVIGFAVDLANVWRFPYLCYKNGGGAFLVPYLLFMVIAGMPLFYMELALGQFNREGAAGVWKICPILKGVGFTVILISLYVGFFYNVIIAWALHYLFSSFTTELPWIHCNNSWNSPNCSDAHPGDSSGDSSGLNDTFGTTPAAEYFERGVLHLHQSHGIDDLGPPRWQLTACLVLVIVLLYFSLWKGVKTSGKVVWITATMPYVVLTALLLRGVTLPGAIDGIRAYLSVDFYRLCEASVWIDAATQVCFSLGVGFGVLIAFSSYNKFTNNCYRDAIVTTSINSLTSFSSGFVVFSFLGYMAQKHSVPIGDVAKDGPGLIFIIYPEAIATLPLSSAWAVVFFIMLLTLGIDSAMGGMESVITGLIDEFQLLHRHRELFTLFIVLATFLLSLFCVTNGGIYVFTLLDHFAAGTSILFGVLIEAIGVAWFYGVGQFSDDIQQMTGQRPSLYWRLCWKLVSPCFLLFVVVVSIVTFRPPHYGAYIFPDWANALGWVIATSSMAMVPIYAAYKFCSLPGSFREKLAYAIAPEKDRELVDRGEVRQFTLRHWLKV
PLAP activator: human PLAP activation | P05187 | purified PLAP enzyme, luminescent substrate read-out; active compounds read high | activation fold at 20 µM | 1.2% of 96,000 active; in the data active = activation fold above about 2
D1 PAM confirm: D1 receptor (human) allosteric modulation, confirmed | shares compounds with D1 allo mod | HEK293 D1 CRE-luciferase, dopamine EC30 potentiation; active compounds read high | luminescence at 10 µM | 88% of 2,200 active | AID 642;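 active = luminescence in either of two replicates above the same-plate mean plus 3 SD of the low-dose dopamine control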
D1 no dopamine: D1 (human) signaling in absence of dopamine; luminescence at 10 µM; AID 646; 0.8% of 1,900 active; HEK293 D1 CRE-luciferase, luminescence, no dopamine; active compounds read high; shares compounds with D1 allo mod; in the data active = luminescence above about 3900
Isoprot counter: alters isoproterenol CRE-luciferase response in HEK293 cells; calls only at 10 µM; HEK293 D1 CRE-luciferase, isoproterenol EC30 counter-screen; AID 647; shares compounds with D1 allo mod; 63% of 2,200 active;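 active = luminescence in either replicate above plate mean of wells with a partly effective reference agonist dose plus 3 SD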;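 note: isoproterenol raises cAMP through native beta-adrenoceptor Gs so signal bypasses D1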
* hit, by the source's call; i = inactive; . = no result given; + = active, no number. Compounds with a hit are over-represented: about 12% of the library has one in this group of screens. Cut-off read from the data, not from the text of the source, unless noted: active = inhibition above about 30%; inactive = the rest.

SMILES	PostGolgi ctrl	D1 allo mod	Cav32 inh	PostGolgi yeast	DAT uptake mod	PLAP activator	D1 PAM confirm	D1 no dopamine	Isoprot counter
COC(=O)C(C)Sc1nnc2n(-c3cccc(C)c3)c(=O)c3c4c(sc3n12)CCCC4 (stereo not drawn)	4.8	9.25*	-0.491	-0.3	-0.427	1.6	16844*	1688	+
COc1ccc2c(C)c(C(=O)NCC(C)O)oc2c1OC (stereo not drawn)	6.7	7.53*	-0.0326	0.5	-1.2	0.8	11688*	1436	+
COC(=O)c1c(NC(=O)Cc2cccs2)sc2c1CCC(C)C2 (stereo not drawn)	-0.3	4.86*	-0.995	-7.1	-1.01	1	8816*	1552	i
CC(C)(NCc1ccccc1Cl)C(=O)O	.	0.023	.	.	.	.	.	.	.
CCCCCCn1c(SCC(=O)OC)nc2c1c(=O)[nH]c(=O)n2C	-0.3	4.67*	1.08	-1.3	0.812	1	5408	1472	+
COc1ccc(C2CNC(=O)C2)cc1OC1CCCC1 (stereo not drawn)	.	44.7*	0.42	.	0.127	.	20880*	.	+
Cc1csc2nc(CNC(=O)c3cccc(C(F)(F)F)c3)cn12	5.6	.	-0.87	-3.4	-0.0181	1	.	.	.
Cc1cc(NC(=O)CSc2nc3cc(Cl)ccc3s2)no1	-1.2	.	-0.14	-3.5	0.125	0.5	.	.	.
O=C(c1ccc2c(c1)OCO2)N1CCc2ccccc2C1	11.7	21.8*	0.0706	-1.7	0.861	0.9	18384*	1548	+
c1ccc(Cn2nnc3c(N4CCCCCC4)ncnc32)cc1	13.8	6.37*	-2.13	4.5	0.174	1.5	7556*	1448	+
COc1cc(Nc2nnc(C)s2)c(Cl)cc1Cl	9.3	.	-0.3	-2.5	0.162	1.1	.	.	.
Cc1ccc(-n2c(=O)cc(N3CC(C)CC(C)C3)[nH]c2=O)cc1 (stereo not drawn)	7.5	3.58*	1.01	-10.3	-1.49	0.9	3236*	1556	i
Cc1ccc(S(=O)(=O)N2CCC(C(=O)N3CCC[C@H]3C(=O)NCc3ccco3)CC2)cc1	4.5	0.765	-0.0194	-11.4	-0.011	1.2	.	.	.
O=C(CN1C(=O)COc2ccc(Cl)cc21)N1CCc2ccccc21	18.5	1.07	-0.00441	3.6	-0.904	0.8	.	.	.
N#CC1=C(N)S[C@H](C(=O)C23CC4CC(CC(C4)C2)C3)[C@H]1c1ccncc1	5.3	12.4*	-0.744	-9.3	-0.0909	0.9	12784*	1676	+
O=c1c2ccccc2[nH]c(=S)n1C1CCCCC1	16.5	1.65	.	5.5	-0.386	1	.	.	.
COc1ccccc1CN1C(=O)CCC1(C)C(=O)NC1CCCCCC1 (stereo not drawn)	21.2	-0.00103	0.41	-3.4	-0.462	1.5	.	.	.
C=C(C)COc1ccc(-c2nc(N)ncc2Oc2ccccc2OCC)c(O)c1	2.8	3.61	-0.163	2.6	-0.417	0.8	.	.	.
COc1cc2c(cc1OC)C1=C(C#N)CN(C3CCCCC3)CN1CC2	17.0	4.16*	-0.0476	-8.7	1.03	1.5	14420*	1880	+
COc1ccc(-c2cnn3c4c(c(C)nc23)CCN4C(C)C)cc1OC	2.9	.	0.934	5.0	0.962	1.1	.	.	.
COC(=O)c1ccc(CSc2nc3c(cnn3-c3ccc(F)cc3)c(=O)[nH]2)o1	0.9	5.27*	0.703	3.8	0.436	.	9428*	1608	i
O=C1Nc2cc(Cl)c(Cl)cc2N(O)N1c1ccc(Cl)c(Cl)c1	3.0	.	-1.59	-2.3	0.0127	1.1	.	.	.
CC(=O)c1ccc(N2CCCCCC2)c(F)c1	5.3	2.7*	0.573	-7.5	-0.344	0.9	5360	1576	i
Cc1ccc(-n2cnnn2)c2cccnc12	2.9	2.56*	0.472	6.5	-0.3	0.8	8320*	1580	i
CCOC(=O)c1c(NS(C)(=O)=O)sc2c1CCC(C)C2 (stereo not drawn)	31.6*	9.21*	-10.2*	-3.0	-0.193	1.7	13356*	1660	+
SMILES	PostGolgi ctrl	D1 allo mod	Cav32 inh	PostGolgi yeast	DAT uptake mod	PLAP activator	D1 PAM confirm	D1 no dopamine	Isoprot counter
COc1ccc(-c2nc(CSCC(=O)N3CCc4ccccc4C3)c(C)o2)cc1OC	21.4	7.84*	-0.486	5.7	1.91*	1.4	7660	1528	+
CCCc1cc(=O)n2[nH]c(C)cc2n1	0.1	0.145	0.46	-38.0	0.79	1.1	.	.	.
Cc1cccc(C(=O)Nc2ccccc2SCC2CSc3nc4ccccc4c(=O)n32)c1 (stereo not drawn)	6.3	.	.	1.9	.	1.1	.	.	.
O=C(NC(CSSCC(NC(=O)c1ccccc1)C(=O)O)C(=O)O)c1ccccc1 (stereo not drawn)	.	.	-0.55	.	-1.73	.	.	.	.
O=C(Nc1cccnc1)C(Cc1ccccc1)n1cccc1 (stereo not drawn)	20.5	0.016	0.263	-0.5	-1.31	0.9	.	.	.
O=C(Nc1ccccc1Cl)c1cccc(COc2cc(Cl)ccc2Cl)c1	7.9	.	.	-2.1	.	0.8	.	.	.
COC(=O)c1c(NC(=O)Cc2cccs2)sc(C(=O)N2CCCCC2)c1C	13.6	7.28*	-1.24	-7.2	-0.939	.	25076*	1708	+
Cn1c(C(=O)NC2CCCC2)cc2c(=O)n(C)c3ccccc3c21	1.8	-0.572	1.47	-5.7	-0.582	1.7	.	.	.
O=C(Nc1cccnc1)c1ccc2snnc2c1	7.0	1.07	-0.104	-3.3	-0.569	1.1	.	.	.
COc1ccc(-c2oc(NC(=O)CSc3nncn3C)c(C#N)c2-c2ccc(OC)cc2)cc1	-1.3	.	0.462	-2.9	-1.19	1.6	.	.	.
COc1cccc(-n2c(C)c(C(C)=O)c(C(C)=O)c2C)c1	0.6	-0.0407	0.157	0.8	-1.17	0.9	.	.	.
O=C(Cn1c(=O)n(Cc2ccc3c(c2)OCO3)c(=O)c2ccccc21)N1CCCc2ccccc21	49.9*	6.02*	-7.07*	8.8	-0.0152	.	10984*	1796	+
COC(=O)C1=C(C(=O)OC)C2(OC1c1ccccc1C)C(=O)c1ccccc1C2=O (stereo not drawn)	.	.	0.119	.	-0.00743	.	.	.	.
COc1ccc(SC[C@H](Cc2ccccc2)N2CCN(C)CCC2=O)cc1	.	.	0.182	.	1.27	.	.	.	.
CC(C)C1C(C#N)=C(N)Oc2n[nH]c(-c3cccs3)c21 (stereo not drawn)	6.4	3.63*	0.699	16.6	-0.114	0.9	8472*	1560	i
COc1ccc(-c2csc(NC(=O)c3cc(C)on3)c2C#N)cc1OC	7.2	10.4*	0.441	-11.7	0.461	1	17944*	1716	+
CC(C)(C)OC(=O)N[C@@H](Cc1ccccc1)[C@H](O)c1ccco1	.	.	0.00432	.	0.487	.	.	.	.
CC(C)Oc1ccc(CNC(=S)N/N=C/c2ccc([N+](=O)[O-])cc2)cc1	22.4	.	0.448	24.6	1.03	0.9	.	.	.
Cc1cc(NS(=O)(=O)c2ccc(NC(=O)COc3ccccc3C(C)C)cc2)no1	-3.9	4.12*	-0.665	2.7	-0.507	1.5	6636*	1576	i
